Results from PubChem BioAssay AID624330 (Southern Research Specialized Biocontainment Screening …, 2012).
Screen size: about 340,000 compounds; about 2,100 (0.62%) were called active.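 The calls were made as follows: active = first-screen hits whose inhibition reached a set limit at any dose in the follow-up dose series; inconclusive = inhibition above the set first-screen limit but never retested; inactive = the rest.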 A selection follows. Measured potencies and affinities stand elsewhere.

These compounds were tested against Rac GTPase-activating protein 1 (Homo sapiens) (UniProt Q9H0H5) (assay: blockers of MgcRacGAP-driven Rac1 GTP hydrolysis – biochemical, ADP Hunter fluorescence, primary and confirmatory, confirmation (AID 624330;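 also: fluorescence reports GDP produced by GAP-driven GTP hydrolysis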)). Conditions: MgcRacGAP-stimulated Rac1 GTP hydrolysis, at 30 µM, stronger effect = higher value, GST-tagged Rac1 F28L mutant substrate.
Chain of Rac GTPase-activating protein 1 (Homo sapiens) (Q9H0H5 whole entry, looked up): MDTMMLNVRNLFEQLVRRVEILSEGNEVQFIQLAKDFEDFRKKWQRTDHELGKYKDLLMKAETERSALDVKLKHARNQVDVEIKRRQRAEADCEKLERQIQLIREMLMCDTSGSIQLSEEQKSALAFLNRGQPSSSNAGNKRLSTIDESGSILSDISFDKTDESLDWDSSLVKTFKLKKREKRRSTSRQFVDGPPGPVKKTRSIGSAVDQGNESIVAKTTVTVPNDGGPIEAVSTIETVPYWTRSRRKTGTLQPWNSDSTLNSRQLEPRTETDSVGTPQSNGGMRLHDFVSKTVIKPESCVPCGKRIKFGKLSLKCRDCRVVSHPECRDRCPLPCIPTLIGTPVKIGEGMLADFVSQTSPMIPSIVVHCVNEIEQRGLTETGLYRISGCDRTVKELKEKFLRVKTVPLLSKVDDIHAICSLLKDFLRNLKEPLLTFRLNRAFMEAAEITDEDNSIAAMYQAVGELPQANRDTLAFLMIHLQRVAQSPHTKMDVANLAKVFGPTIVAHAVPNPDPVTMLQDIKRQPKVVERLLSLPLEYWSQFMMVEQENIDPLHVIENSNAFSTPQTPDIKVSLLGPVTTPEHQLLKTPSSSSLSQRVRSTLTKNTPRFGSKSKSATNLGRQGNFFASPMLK

inhibition, inactive:
CC(=O)Nc1ccc(S(=O)(=O)NNC(=O)c2cccc([N+](=O)[O-])c2)cc1 5.98%
COc1ccccc1NC(=O)CCC(=O)c1ccc(-c2ccccc2)cc1 -5.2%
CCc1ccc(NC(=O)C(=O)NCCOc2ccccc2Cl)cc1 -2.71%
Cc1ccccc1C(=O)c1cccn1CC(=O)NC1CCCC(C)C1C (configuration not stated) -36.1%
NC(=O)C1(N2CCCCC2)CCN(Cc2ccc(Br)cc2)CC1 -3.42%
Clc1cc(Br)ccc1OCCN1CCOCC1 24.7%
CC1CCN(CCOCCOc2ccc(Br)cc2Cl)CC1 5.16%
Cc1ccc(OCCOCCN2CCCC2)c(Br)c1 31.4%
CC(C)(C)c1ccccc1OCCOCCN1CCCCCC1 -5.46%
Cc1cc(C)c(OCCOCCN2CCN(C)CC2)c(Cl)c1 22.7%
Cc1ccc(C(C)(C)C)c(OCCOCCN2CCCC2)c1 24.1%
CC1CCCN(CCOCCOc2ccc(Br)cc2Cl)C1 (configuration not stated) 30.6%
Cc1cc(Cl)c(OCCOCCN2CCC(C)CC2)c(Br)c1 21.9%
Cc1cccc(/C(N)=N/OC(=O)Cc2cccs2)c1 2.9%
Cn1c(=O)c2c(nc(Oc3ccc(-c4ccccc4)cc3)n2C)n(C)c1=O 12.2%
COc1ccc(C(=O)Oc2c(OC)cc(C(=S)N3CCOCC3)cc2OC)cc1 4.31%
Cc1cc(Br)ccc1OCCCCN1CCC(C)CC1 9.17%
Cc1ccc(OCCCCN2CCC(C)CC2)c(Br)c1 17%
C[C@@H]1CN([C@@H](C)CO)C(=O)CCCn2nncc2CO[C@@H]1CN(C)S(C)(=O)=O 12%
COCc1ccc(C(=O)N2CCCCC2C(=O)Nc2ccc(-n3nc(C)cc3C)cc2)o1 (configuration not stated) 7.88%
O=C(NCCCNC(=O)c1ccco1)c1ccc(Cl)c(Cl)c1 0%
O=C1CCCC(O)=C1C=Nc1cccc(C(F)(F)F)c1 11.5%
CC1(C)CC(=O)C(C=Nc2ccncc2)=C(O)C1 6.33%
CCOc1ccc(N=CC2=C(O)CC(C)(C)CC2=O)cc1 6.9%
O=C1CC(c2ccccc2)CC(O)=C1C=Nc1ccc(Cl)cc1 (configuration not stated) 2.18%
COc1ccc(N=CC2=C(O)CCCC2=O)cc1 13.3%
O=C1CC(c2ccccc2)CC(O)=C1C=Nc1ccccc1O (configuration not stated) 4.93%
COc1ccc(N=CC2=C(O)CC(C)(C)CC2=O)cc1 9.7%
CC1(C)CC(=O)C(C=Nc2ccccc2)=C(O)C1 2.7%
Cc1ccc(CN2CCN(/N=C/c3ccc(C)s3)CC2)c(C)c1 4.97%
COc1ccc(Nc2nnc(SCC(=O)NC3CCS(=O)(=O)C3)s2)cc1 (configuration not stated) 4.04%
O=C(CN1C(=O)NC2(CCCCCC2)C1=O)N1CCN(S(=O)(=O)c2ccccc2)CC1 0.28%
CC(=O)NC1C(=O)N(CC(C)C)c2ccccc21 (configuration not stated) 4.92%
CCCc1ccc2c(N)c(C#N)sc2n1 1.65%
Cc1ccccc1C(=O)N(CC(=O)Nc1sc(C)c(C)c1C(N)=O)C1CCCC1 -20.9%
CCOc1ccc(NC(=O)N(CCC(C)C)C2CCN(C(C)=O)CC2)cc1 4.34%
CCN1C(=O)c2cccc3c(N)ccc(c23)C1=O 7.37%
Nc1ccc2c3c(cccc13)C(=O)N(c1ccccc1)C2=O 5.87%
Cc1ncoc1C(=O)N1CCCC(C(=O)Nc2cccc(-c3ccc(F)cc3)c2)C1 (configuration not stated) -3.84%
CCCc1cc(C(=O)OC)c2ccccc2n1 5.2%
O=C(COC(=O)C1CCC(=O)N1)Nc1ccc(Br)cc1 (configuration not stated) 15.9%
Cc1cc(C)cc(NC(=O)C(NCC2CCCO2)c2ccccc2)c1 (configuration not stated) 20.5%
COc1ccc(CCNC(C(=O)Nc2cc(C)cc(C)c2)c2ccccc2)cc1 (configuration not stated) 2.32%
CCC1(C)CC(CCN(Cc2ccco2)C(C)=O)(c2ccccc2)CCO1 (configuration not stated) 6.02%
CCOC(=O)N1CCC(N2C(=O)c3ccc(C(=O)NCc4ccc(F)cc4)cc3C2=O)CC1 -5.85%
CC(=O)c1c(C)[nH]c(C(=O)OCC(=O)Nc2ccc3[nH]c(=O)[nH]c3c2)c1C 9.39%
O=S(=O)(Cc1ccccc1)Nc1ccc(F)cc1 8.87%
CCC1=Nc2cc(C(=O)O)ccc2Sc2ccccc21 -0.29%
CCOC(=O)N1CCC(NC(=O)c2ccc3c(c2)N=C(C)c2ccccc2S3)CC1 4.04%
CC1=Nc2cc(C(=O)O)ccc2Sc2ccc(C)cc21 -10.1%
CC1=Nc2cc(C(=O)NCCCOC(C)C)ccc2Sc2ccc(C)cc21 7.38%
Cc1cccc(N(C(=O)CNC(=O)c2ccco2)C(C(=O)NC2CCCC2)c2cccnc2)c1C (configuration not stated) 5.36%
Cc1ccccc1OCC1Cn2c(nc3c2c(=O)[nH]c(=O)n3C)O1 (configuration not stated) 2.68%
CN1C(=S)N(c2cccnc2)C(=O)/C1=C\c1ccc(N(C)C)cc1 12.2%
Cc1c(N2C(=O)/C(=C/c3ccc(N(C)C)cc3)N(C)C2=S)c(=O)n(-c2ccccc2)n1C 27.2%
Cc1c(NC(=S)N/N=C/c2ccc(Br)cc2)c(=O)n(-c2ccccc2)n1C 9.41%
Cc1c(NC(=S)N/N=C/c2cccc(O)c2)c(=O)n(-c2ccccc2)n1C 12.8%
Cc1c(N=Cc2cc3c(cc2Cl)OCO3)c(=O)n(-c2ccccc2)n1C 4.04%
CC(=O)/C(N=Nc1c(C)n(C)n(-c2ccccc2)c1=O)=C(\C)O 0.69%
COC(=O)/C(N=Nc1c(C)n(C)n(-c2ccccc2)c1=O)=C(\C)O 6.21%
Cc1c(O)c(=O)n(-c2ccccc2)n1C 2.13%
O=C(Nc1cccc(-c2cccc(F)c2)c1)C1CCN(Cc2ccco2)CC1 7.74%
